# Data published in publication PMC7155171, “Probing the Open Global Health Chemical Diversity Library for Multistage-Active Starting Points for Next-Generation Antimalarials” (ACS Infectious Diseases, 2020).
# Test system: P. berghei liver stage (PbLuc)
# Design: species or system HepG2-A16-CD81; P. berghei luciferase sporozoite infection of hepatocytes, liver stage luminescence
# Settings: 48 h, inhibitor
row,SMILES,PbLuc primary screen (10uM): inhibition % (n=1)
1,Cc1cccc(C2N3CCC4(CC3)c3[nH]c5ccccc5c3CCN24)n1 (stereo not drawn) [DDD01058402],-19.7%
2,Cc1[nH]n(-c2ccccc2)c2nc(C(C)(C)CN3CCN(C)CC3)nc1-2 [DDD01252143],8.08%
3,Cc1ccccc1CN(C)C(=O)CCC1=NC(=C2N=CN=N2)NO1 [DDD01062116],13.7%
4,COc1ccc(-c2c(C(C)C)nn3c(N)c(C#N)nnc23)cc1 [DDD01035184],53.1%
5,CCc1cc(=O)n2nc(C3CCCN3C(=O)c3ccccn3)cc2[nH]1 (stereo not drawn) [DDD01057178],18.85%
6,COc1cc2c(cc1-c1nc3c[nH]n(C(C)C4CC4)c-3n1)OCO2 (stereo not drawn) [DDD01244142],34%
7,Cc1[nH]n(C2CCS(=O)(=O)C2)c(=O)c1Cc1ccccc1Cl (stereo not drawn) [DDD01026964],34.1%
8,COCC(=O)Nc1[nH]nc2c1c(C)nn2Cc1cccc(OC)c1 [DDD01063147],-14.8%
9,CCn1[nH]cc2nc(-c3ccc(OC)c(COC)c3)nc1-2 [DDD01253750],-45.8%
10,Cc1ccc(CN2CCc3c([nH]c4cc(C5CC5)nn4c3=O)C2)s1 [DDD01058491],44.3%
11,Cc1cc(=O)n(-c2ccc3nnc(C)n3n2)[nH]1 [DDD01038570],6.83%
12,Cc1[nH]n(-c2ccc(F)cc2)c2nnc(N)c1-2 [DDD01065623],46.4%
13,Cc1[nH]n(Cc2ccc(F)cc2)c2nnc(N)c1-2 [DDD01012470],78.2%
14,CCC(=O)Nc1[nH]nc2c1c(C)nn2Cc1cccc(OC)c1 [DDD01063148],-31%
15,COc1cc(OC)c(-c2nc3c(C4CC4)[nH]n(C)c-3n2)cc1OC [DDD01244474],41.8%
16,O=C(CNC(=O)N1CCc2c([nH]c3ccc(Cl)cc23)C1)N1CCOCC1 [DDD01035668],18.2%
17,CCc1ccc(NC(=O)Nc2c(O)c3ccccc3oc2=O)cc1 [DDD01037337],-11.4%
18,CCc1c(C)[nH]c2cc(C3CCN(Cc4cccc(F)c4)C3)nn2c1=O (stereo not drawn) [DDD01060569],77.3%
19,Cc1[nH]n(C2CCS(=O)(=O)C2)c(=O)c1Cc1ccccc1 (stereo not drawn) [DDD01026976],36.9%
20,COCCC(=O)N1Cc2[nH]c3c(C)c(-c4cccs4)nn3c(=O)c2C1 [DDD01056578],-5.78%

row,SMILES,PbLuc primary screen (10uM): inhibition % (n=1)
1,COc1cc2c(cc1-c1nc3c[nH]n(C(C)C(C)C)c-3n1)OCO2 (stereo not drawn) [DDD01255421],31.9%
2,Cc1ncc(CN2CCc3[nH]c4cc(C(C)(C)C)nn4c(=O)c3C2)n1C [DDD01058400],-12.3%
3,Cc1cc(=O)n2nc(C3CCN(C(=O)c4ccccn4)CC3)cc2[nH]1 [DDD01057174],7.55%
4,CN(Cc1ccc(F)c(F)c1)C(=O)CCC1=NC(=C2N=CN=N2)NO1 [DDD01062114],55.4%
5,Cc1[nH]n(C2CCS(=O)(=O)C2)c(=O)c1Cc1cccc(Cl)c1 (stereo not drawn) [DDD01026994],28.5%
6,COCCC(=O)N1CCC(c2cc(=O)n(C)[nH]2)C1 (stereo not drawn) [DDD01060470],0.301%
7,CCc1c(C)nn2c(=O)cc(C3CCN(C(=O)c4cnn(C)c4)C3)[nH]c12 (stereo not drawn) [DDD01056908],9.3875%
8,CCc1nc(CN(C)C2CCN(CCn3cc(C#N)cn3)C2)no1 (stereo not drawn) [DDD01304196],41.4%
9,Cn1ccc(C(=O)N2CCCC(c3cc(=O)n(C)[nH]3)C2)n1 (stereo not drawn) [DDD01060541],36.4%
10,Cc1nc(N2CCCC2)ncc1-c1cc(=O)n2ncnc2[nH]1 [DDD01038581],16.8%
11,Cc1ncsc1C(=O)N1CCCCC1c1cc2[nH]c(C)c(C)c(=O)n2n1 (stereo not drawn) [DDD01059037],-26.2%
12,Cc1[nH]n(C2CCS(=O)(=O)C2)c(=O)c1CCc1ccccc1 (stereo not drawn) [DDD01026977],5.33%
13,COc1cccc(F)c1-c1nc2c(C3CC3)[nH]n(C)c-2n1 [DDD01246655],-18.5%
14,Cc1[nH]n(C2CCS(=O)(=O)C2)c(=O)c1Cc1ccc(Br)cc1 (stereo not drawn) [DDD01026979],43.4%
15,CCc1c(C)[nH]c2cc(C3CCN(CCc4ccccc4)C3)nn2c1=O (stereo not drawn) [DDD01060567],83.3%
16,CC(=O)N1CCCN(C(=O)CCOc2ccc(C(C)C)cc2)CC1 [DDD01298039],52.5%
17,Cc1[nH]n(C2CCCC2)c2nc(C(C)(C)CN3CCN(C)CC3)nc1-2 [DDD01248613],49.4%
18,CCc1c(C)[nH]c2cc(C3CCN(Cc4ccccc4F)C3)nn2c1=O (stereo not drawn) [DDD01270117],85.9%
19,Cn1nc(C2CCC2)c(-c2ccc3c(c2)OCO3)c1N [DDD01074643],64.7%
